Source: PubChem (several laboratories)
The list is not random: actives were taken first. Their share in the collection is about 3.4%.
AI-2 QS modul: modulates the Vibrio harveyi AI-2 quorum sensing system; Vibrio harveyi JMH597 AI-2 luminescence/OD600 ratio, 9 h; stronger effect = lower value; strain lacks LuxN and CqsS sensors; 0 = neutral-control median; AID 2094; 300,000 tested, 0.4% active; activity change, % at 7.5 µM; in the data active = activity change below about -75%, passing the limit was not always enough;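 also: luminescence divided by OD600 gain over 9 h not by final OD600 alone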
FXN GAA850 act: frataxin GAA850 promoter activation. HEK293 lucGAA850 FXN promoter luciferase reporter, 24 h; percent of 10 µM SAHA response. activation, % at 6 µM. 360,000 tested, 0.56% active;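 active = activation above the average of all compounds screened plus 3 SD, cutoff fixed separately per campaign, cut at about 7.5% in these data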;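 also: 0% = DMSO wells and 100% = 10 µM SAHA wells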
HSP90 inh: HSP90 refolding inhibition in rabbit reticulocyte lysate; luciferase refolding luminescence, 3 h; inhibition, % at 5.6 µM; 290,000 tested, 0.91% active;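 active = inhibition above the screen-wide mean plus 3 SD, computed separately per campaign, cut at about 16% in these data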;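 also: 0% = DMSO wells and 100% = 60 µM geldanamycin wells; inhibitors lower the luminescence because luciferase stays unfolded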
PG9 binder: binds the HIV-1 gp120 antibody PG9; TR-FRET gp120-PG9 antibody binding; inhibition, % at 6.7 µM; 360,000 tested, 0.43% active; AID 624416; in the data active = inhibition above about 8.5%
HSF1 inh: HSF1 inhibition; NIH3T3-HGL HSE-luciferase, MG132-induced, luminescence 8 h; stronger effect = lower value; activity change, negative = inhibition, % at 7.5 µM (by protocol); 300,000 tested, 0.77% active; AID 2098;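 active = more than half of replicate wells show activity change below -50%, luminescence cut by over half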;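 also: luciferase reports HSF-1 transcriptional activity via heat shock element; 0% = median of DMSO wells and -100% = zero luminescence signal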
SMARCA2 activ: SMARCA2 function activation, primary screen; MG213 cells, MMTV-luciferase reporter, dexamethasone, overnight; activation, % at 9.1 µM; 370,000 tested, 1% active; AID 652017; in the data active = activation above about 7.8%;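 also: 0% = vehicle wells and 100% = reference activator wells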
SMARCA2 act conf: SMARCA2 activation, confirmation screen; shares compounds with SMARCA2 activ; activation, % at 9.1 µM; MG213 cells, MMTV-luciferase with dexamethasone, luminescence, overnight; MG213 cells expressing E1A, Rb sequestered; DMSO wells 0%, reference activator 100%; 3,500 tested, 30% active;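 active = activation above its plate's cutoff, the mean activation of tested wells plus 3 SD, cut at about 7.9% in these data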
GAL4-VP16 Luc: activates GAL4-VP16 luciferase, flagging SMARCA2 activator hits; activation, % at 9.1 µM; HEK293 GAL4-VP16 pG5luc reporter, luciferase luminescence; scaled: DMSO wells 0%, SAHA wells 100%; shares compounds with SMARCA2 activ; 3,500 tested, 41% active;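 active = activation above the solvent-only control well mean plus 3 SD, averaged across control plates, cut at about 5.2% in these data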
* marks the source's active call; other numbers are inactive results; x = no result shown.

SMILES	AI-2 QS modul	FXN GAA850 act	HSP90 inh	PG9 binder	HSF1 inh	SMARCA2 activ	SMARCA2 act conf	GAL4-VP16 Luc
CCCCNC(=O)OC1CCC12CCC(c1ccccc1)CC2 (configuration not stated)	x	x	x	x	x	0.1	x	x
CCCn1cc(SCC(=O)Nc2cc(C)on2)c2ccccc21	8.5	0.0	3.9	-2.5	-3.4	-2.6	x	x
CCOc1ccc(C2C3=C(Nc4nc(N)[nH]c(=O)c42)c2ccccc2C3=O)cc1 (configuration not stated)	18.7	0.6	1.3	-7.9	3.1	13.7*	-0.5	0.5
Cc1ccc2c(COC(=O)C3=COCCO3)cc(=O)oc2c1	9.2	3.5	-4.9	-1.2	17.4	8.5*	0.3	8.4*
Nn1c(SCC(=O)N2CCOCC2)nnc1-c1cc(-c2ccc(Cl)cc2)n[nH]1	x	x	x	x	x	-2.1	x	x
CC1CCc2c(sc3nc(SCC(=O)NCc4ccco4)nc(N)c23)C1 (configuration not stated)	18.6	2.7	-1.6	-1.8	13.6	1.9	x	x
CC(C)(C)c1ccc(S(=O)(=O)NCC2CCN(C(=O)C(=O)c3cccs3)CC2)cc1	x	x	x	-0.1	x	-3.4	x	x
O=C1NC(=O)C2(C=C(c3ccccc3)C(O)(c3ccccc3)C2)N1 (configuration not stated)	x	-0.7	x	-2.3	x	8.2*	0.8	1.1
O=C(CSc1nnc(-c2cccnc2)n1-c1ccccc1)Nc1ccc2c(c1)OCCO2	x	x	x	x	x	0.6	x	x
O=C(NCCc1ccccc1)OCc1cn(Cc2cc(F)cc(F)c2)nn1	x	x	x	x	x	-2.1	x	x
Cc1ccc(OCCCC(=O)Nc2nc3ccccc3[nH]2)cc1	13.0	0.8	-2.2	-0.7	5.2	-0.6	x	x
Cc1cccc[n+]1CC(=O)c1ccc(NC(=O)c2ccccc2)cc1	11.8	1.7	-1.5	-3.4	8.8	-0.1	x	x
Oc1cccc(Nc2ncnc3c2oc2ccccc23)c1	6.2	6.2	-2.9	0.4	16.4	8.3*	12.3*	9.1*
COc1ccc(NC(=O)CSc2c3c(nc4cc(Cl)ccc24)CCCC3)cc1OC	-9.4	2.1	2.7	-1.1	74.2	9.4*	2.9	1.0
Brc1ccc(CN2CCCc3nc(-c4ccccc4)ccc32)cc1	x	x	x	0.0	x	-2.3	x	x
CC(C)c1ccc(C2N3CC4([N+](=O)[O-])CN2CC([N+](=O)[O-])(C3)C4(C)C)cc1 (configuration not stated)	9.1	-0.1	-2.0	-2.0	5.9	13.0*	0.3	0.5
COc1ccc(C2=NOC(CNC(N)=S)C2)cc1 (configuration not stated)	84.1	5.1	3.9	-3.7	9.0	12.8*	6.9	7.7*
O=c1c(-c2ccco2)nc2ccccc2n1C(c1ccccc1)c1nc2ccccc2[nH]1 (configuration not stated)	x	x	x	-0.8	x	10.6*	8.9*	5.6*
CCn1c(SCC(N)=O)nc2ccccc2c1=O	22.1	3.6	2.6	-0.6	-8.3	8.0*	-1.9	-0.1
Cc1ccc(/C=C2/CCc3c([nH]c4ccccc34)C2=O)cc1	6.8	5.7	-0.7	-1.1	12.6	8.2*	3.2	10.6*
C[C@@H]1CNC(=O)c2c(C(=O)N3CCN(c4ccccc4)CC3)ncn21	x	x	x	-1.8	x	-2.0	x	x
COC(=O)c1ccc2c(=O)n(NC(C)=O)c(=S)[nH]c2c1	12.7	-2.1	-1.7	-0.1	-2.5	-3.1	x	x
COc1cc2c[n+](C)c3c4ccccc4ccc3c2cc1OC	x	7.4	x	-0.4	x	11.1*	42.4*	1.1
Cc1ccc(NC(=O)C(C)C(=O)Nc2ccc(C)cc2)cc1	12.1	0.3	1.2	1.0	1.3	-3.2	x	x
CSc1cccc(NC(=S)NN/C(=N/S(=O)(=O)c2ccccc2)N2CCCC2)c1	x	x	x	-0.5	x	-0.3	x	x
SMILES	AI-2 QS modul	FXN GAA850 act	HSP90 inh	PG9 binder	HSF1 inh	SMARCA2 activ	SMARCA2 act conf	GAL4-VP16 Luc
Cn1c(N)c(C(=O)COC(=O)c2cc(S(=O)(=O)N3CCOCC3)ccc2F)c(=O)n(C)c1=O	x	-1.0	x	2.6	x	36.6*	9.9*	0.4
CC(=O)Nc1ccc(NC(=O)c2cccc(-c3cc4ccccc4oc3=O)c2)cc1	8.4	2.1	-3.0	-0.7	14.7	3.4	x	x
COC[C@H]1CCCN1c1ccc2c(c1)OCCCN(C1CC1)S2(=O)=O	x	x	x	x	x	-0.3	x	x
COc1ccc(CCN2CC(C(=O)N(C)Cc3ccccc3OC)CCC2=O)cc1 (configuration not stated)	10.7	-0.7	2.6	-0.5	8.0	8.6*	-5.2	-0.7
Cc1oc(C(C)(C)C)cc1C(=O)NCc1ccc2c(c1)OCO2	10.2	0.1	2.9	-1.4	0.6	8.8*	3.0	-0.1
COCCCNC(=O)c1ccc2nc(Cc3ccc(OC)cc3)oc2c1	21.1	4.4	0.7	-0.1	17.1	11.2*	4.8	9.3*
CC1(C)OC(=O)C2=C(CC(CCc3ccccc3)OC2c2cccc(C(F)(F)F)c2)O1 (configuration not stated)	x	x	x	2.1	x	0.1	x	x
COC(=O)C1=C(C)N(Cc2ccccc2C(F)(F)F)C(=NCc2ccc(C(F)(F)F)cc2)NC1c1ccccc1 (configuration not stated)	x	x	x	-0.7	x	-2.1	x	x
Clc1cccc(/C=N/Nc2nc(Cl)nc3ccccc23)c1	-4.5	7.3	-1.4	-2.1	6.6	11.5*	10.7*	10.7*
O=C(Nc1ccc(Br)cc1)OC1CC2CC1[C@H]1CCCCN1C2 (some centres not stated)	x	x	x	x	x	-1.5	x	x
C=CCn1c(O)c(C2=c3ccccc3=NC2=O)sc1=Nc1ccc(O)cc1	14.2	0.9	x	0.4	8.9	9.6*	-1.9	-1.1
CCOC(=O)C1=C(COC(=O)C2CC(=O)N(c3ccccc3CC)C2)NC(=O)NC1C (configuration not stated)	x	-0.5	x	-1.2	x	0.8	x	x
COc1ccc(CN2C[C@H](COCc3ccccc3)Oc3cccc(Oc4ccc(C(C)C)cc4)c3S2(=O)=O)cc1	x	x	x	1.6	x	2.9	x	x
COc1ccc(OCc2ccc(/C=N\NC(=O)c3sccc3C)o2)cc1	18.5	4.3	3.6	-1.0	x	8.5*	9.4*	1.6
COC(=O)C[C@@H]1CC[C@H]2[C@H](COc3ccc(NC(=O)Nc4cccc(C#N)c4)cc3C(=O)N2C)O1	x	x	x	x	x	-3.4	x	x
Cc1cc(CN2CCCC(C(=O)Nc3ccc(-c4nc5ccccc5[nH]4)cc3)C2)n[nH]1 (configuration not stated)	3.2	1.7	3.9	-2.1	-7.7	10.0*	2.1	5.5*
Cc1ccc(S(=O)(=O)CCC(=O)OCC(=O)Nc2cc(S(=O)(=O)N3CCOCC3)ccc2Cl)cc1	x	1.1	x	-0.8	x	2.0	x	x
COc1ccc(C2Nc3ccccc3C(=O)N2c2ccc(C)cc2)cc1Cn1cc([N+](=O)[O-])cn1 (configuration not stated)	41.0	5.1	1.2	-0.8	31.4	9.8*	2.4	7.4*
CCc1ccc(NC(=O)CNC(=O)Cn2ccc3ccccc3c2=O)cc1	x	-1.4	-3.2	0.4	-1.9	9.1*	-0.1	1.7
O[C@H](COc1cccc(F)c1)CN1CCC(C(O)(c2ccccc2)c2ccccc2)CC1	x	x	x	x	x	-2.8	x	x
